Laboratory results reported in PubChem BioAssay (NCI).
This is part of a sample that, as a whole, favours compounds with a hit. Of some 83,000 tested, about 20% had one in any assay.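 Treatment: one concentration, 48 hours, 96-well format. Scoring: percent growth, with anything below 10 considered active.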 Unmarked numbers belong to inactive results. Calls of active or inactive are those of the source.

How the values were obtained:
Experiment in all cases: NCI-60 one-dose screen, 48 h (100 = growth as untreated, 0 = no growth, -100 = all killed)
Settings in all cases: 10 µM
786-0 renal = system: 786-0 renal
MALME-3M melanoma = system: MALME-3M melanoma
RXF 393 renal = system: RXF 393 renal
UACC-257 melanoma = system: UACC-257 melanoma
SK-MEL-2 melanoma = system: SK-MEL-2 melanoma
SN12C renal = system: SN12C renal
TK-10 renal = system: TK-10 renal
ACHN renal = system: ACHN renal
A498 renal = system: A498 renal
RPMI-8226 leukemia = system: RPMI-8226 leukemia
OVCAR-8 ovarian = system: OVCAR-8 ovarian
OVCAR-4 ovarian = system: OVCAR-4 ovarian
SK-OV-3 ovarian = system: SK-OV-3 ovarian
IGROV1 ovarian = system: IGROV1 ovarian
OVCAR-3 ovarian = system: OVCAR-3 ovarian
NCI/ADR-RES ovarian = system: NCI/ADR-RES ovarian
T-47D breast = system: T-47D breast
BT-549 breast = system: BT-549 breast
MDA-MB-435 melanoma = system: MDA-MB-435 melanoma
MCF7 breast = system: MCF7 breast

| SMILES | growth (786-0 renal) | growth (MALME-3M melanoma) | growth (RXF 393 renal) | growth (UACC-257 melanoma) | growth (SK-MEL-2 melanoma) | growth (SN12C renal) | growth (TK-10 renal) | growth (ACHN renal) | growth (A498 renal) | growth (RPMI-8226 leukemia) | growth (OVCAR-8 ovarian) | growth (OVCAR-4 ovarian) | growth (SK-OV-3 ovarian) | growth (IGROV1 ovarian) | growth (OVCAR-3 ovarian) | growth (NCI/ADR-RES ovarian) | growth (T-47D breast) | growth (BT-549 breast) | growth (MDA-MB-435 melanoma) | growth (MCF7 breast) |
| --- | --- | --- | --- | --- | --- | --- | --- | --- | --- | --- | --- | --- | --- | --- | --- | --- | --- | --- | --- | --- |
| COC(=O)C[C@](O)(CCC(C)C)C(=O)O[C@H]1C(OC)=C[C@@]23CCCN2CCc2cc4c(cc2[C@@H]13)OCO4 | -16.1% (active) | -45.1% (active) | -30.5% (active) | -30.9% (active) | -46.4% (active) | -14.9% (active) | -16.4% (active) | -23.3% (active) | -19% (active) | -19.5% (active) | -38.8% (active) | -22.7% (active) | -8.41% (active) | -19.3% (active) | -36.9% (active) | -2.69% (active) | -7.42% (active) | -33.7% (active) | -32.6% (active) | -17% (active) |
| O=C(/C=C/c1ccc(Cl)cc1Cl)c1nc2ccccc2n1Cc1ccc(Br)cc1 | 32.6% | 84% | 58.2% | 84.4% | 97.2% | 75.7% | 99.8% | 71.3% | 103% | 2.18% (active) | 80.6% | 73.7% | 92.9% | 68.4% | 68.4% | 82.1% | 44.4% | 59.2% | 79.2% | 17.1% |
| COc1ccc(OC)c(/C=C/C(=O)c2nc3ccccc3n2Cc2ccc(F)cc2)c1 | -57.7% (active) | -36.9% (active) | -52.5% (active) | 15.3% | -28.2% (active) | 4.76% (active) | 13.1% | -48.2% (active) | 116% | -36.8% (active) | 3.97% (active) | 37.9% | 50.2% | -7.29% (active) | -12% (active) | -41.5% (active) | 10.5% | -58.2% (active) | -46.9% (active) | 2.95% (active) |
